We go through 32 molecules from PubChem BioAssay (EPA / NIEHS).

Assay [1] in a line: ATG_VDRE_CIS: Attagene CIS-FACTORIAL HepG2 Assay for human Vitamin D Receptor Element (VDRE) (AID 2282968; active means hit-call score of the fitted dose curve at least 0.9, where 1 is the maximum; inactive means score below 0.9). Conditions: HepG2 VDRE cis-reporter transcription, actives raise or lower the signal. The gist of the method: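 Reporter mRNA induction, quantified by capillary electrophoresis of fluorescently labelled RT-PCR products, was read 24 h after dosing HepG2 cells carrying transiently transfected cis-regulated reporter units; gain or loss relative to DMSO.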

Assay [2] concerns the target Steroid hormone receptor ERR1 (Homo sapiens) (UniProt P11474). The experiment in a line: ATG_ERRa_TRANS: Attagene TRANS-FACTORIAL HepG2 Assay for human Estrogen-Related Receptor alpha (ERRa) (AID 2282971). Conditions: HepG2 Attagene TRANS reporter, ERRa transactivation. An outline of the steps:
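Signal gain relative to DMSO for an ERRa-Gal4 chimeric receptor, read as reporter mRNA by RT-PCR/capillary electrophoresis. Human HepG2 liver cells, transient multiplex reporter transfection, 24 h chemical exposure.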

The target in assay [3] is X-box-binding protein 1 (Homo sapiens) (UniProt P17861). In words: ATG_Xbp1_CIS: Attagene CIS-FACTORIAL HepG2 Assay for human X-box Binding Protein 1 (XBP1) (AID 2282972; active means hit-call score of the fitted dose curve at least 0.9, where 1 is the maximum; inactive means score below 0.9). Conditions: HepG2 XBP1 cis-element reporter, Attagene multiplex; actives raise or lower the signal. The gist of the method:
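HepG2 cells transiently transfected with multiple cis-element reporter units report endogenous TF activity; 24 h exposure, then reporter mRNA measured by RT-PCR, 6-FAM labelling, HpaI digestion and capillary electrophoresis. Bidirectional fitting versus DMSO.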

Assay [4] concerns the target Estrogen-related receptor gamma (Homo sapiens) (UniProt P62508). In words: ATG_ERRg_TRANS: Attagene TRANS-FACTORIAL HepG2 Assay for human Estrogen-Related Receptor gamma (ERRg) (AID 2282977).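 Further: hits increase reporter signal over DMSO so potencies reflect activators.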 Conditions: HepG2 Attagene TRANS reporter, ERRg transactivation. An outline of the steps:
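HepG2 cells transiently transfected with multiplexed GAL4-UAS reporter units driven by chimeric NR-Gal4 proteins; 24 h exposure. Reporter mRNA quantified by RT-PCR, fluorescent labelling, HpaI digestion and capillary electrophoresis; gain of signal vs DMSO.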

Assay [5] can be described thus: ATG_TGFb_CIS: Attagene CIS-FACTORIAL HepG2 Assay for human Transforming Growth Factor (TGF) (AID 2282967; active means hit-call score of the fitted dose curve at least 0.9, where 1 is the maximum; inactive means score below 0.9). Conditions: HepG2 Attagene CIS TGFb reporter, mRNA transcription; actives raise or lower the signal. An outline of the steps: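 Multiplexed cis-reporter HepG2 system, 24 h treatment; mRNA induction read by fluorescence after RT-PCR and CE; DMSO negative control, bidirectional curve fitting.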

A short description of assay [6]: ATG_M_19_TRANS: Attagene TRANS-FACTORIAL HepG2 Assay for M19 Transcription Factor (Internal Marker) (AID 2282974). Conditions: HepG2 Attagene TRANS-FACTORIAL M19 internal marker reporter. An outline of the steps:
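Gain-of-signal in reporter mRNA, relative to DMSO, was scored from capillary electrophoresis fluorescence. HepG2 cells carried transiently transfected multiple reporter transcription units and were incubated with test chemicals for 24 h.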

The nature of assay [7]: ATG_GAL4_TRANS: Attagene TRANS-FACTORIAL HepG2 Assay for GAL4 (Internal Marker) (AID 2282976). Conditions: HepG2 Attagene TRANS GAL4 internal marker reporter. An outline of the steps: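 Liver HepG2 line bearing multiplexed GAL4-UAS reporter constructs; 24 h chemical treatment. Transcripts were quantified as fluorescent fragments on capillary electrophoresis after RT-PCR and HpaI cut, with activity fitted upward from DMSO.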

Assay [8] addresses Estrogen receptor (Homo sapiens) (UniProt P03372). In words: ATG_ERa_TRANS: Attagene TRANS-FACTORIAL HepG2 Assay for human Estrogen Receptor alpha (ERa) (AID 2282970). Conditions: HepG2 Attagene TRANS ERa GAL4 reporter, mRNA. An outline of the steps: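 Multiplexed cell-based reporter format in HepG2: chimeric ERa-Gal4 protein drives GAL4-UAS reporter transcription. Fluorescent reporter mRNA quantified by capillary electrophoresis 24 hours after dosing; endpoint fitted as signal gain against DMSO.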

For assay [9], the target named is Glucocorticoid receptor (Homo sapiens) (UniProt P04150). The experiment in a line: ATG_GR_TRANS: Attagene TRANS-FACTORIAL HepG2 Assay for human Glucocorticoid Receptor (GR) (AID 2282978).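 Further: activators score as hits since higher reporter transcript over DMSO is fitted.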 The conditions noted are these: HepG2 Attagene TRANS GR reporter, mRNA transcription. An outline of the steps:
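HepG2 transient transfection, multiple reporter units, GAL4-UAS under NR-GAL4 chimera control. 24 h treatment. Reporter mRNA by RT-PCR/CE fluorescence, DMSO as negative control.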

For assay [10], the target named is Bile acid receptor (Homo sapiens) (UniProt Q96RI1). The experiment in a line: ATG_FXR_TRANS: Attagene TRANS-FACTORIAL HepG2 Assay for Farnesoid X Receptor (FXR) (AID 2282979).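 Further: hits raise reporter mRNA above DMSO so AC50 marks FXR activation.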 The conditions noted are these: HepG2 Attagene TRANS FXR-GAL4 reporter transcription. The gist of the method:
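After 24 h chemical treatment of transfected HepG2 cells, GAL4-UAS reporter transcripts driven by an exogenous FXR-GAL4 fusion were measured by RT-PCR and capillary electrophoresis. Increases over DMSO were fitted.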

“And” between values parts separate entries of the source, which are not always exact repeats. Identical values can stand only once. Results filed as inconclusive are left out. Some compounds were tested as several samples or in several runs, with calls that do not always agree. The source made the active and inactive calls. How the source made its calls, unless noted: active means hit-call score of the fitted dose curve at least 0.9, where 1 is the maximum; inconclusive means response in the unintended direction; inactive means score below 0.9.

Chain of Bile acid receptor (Homo sapiens) (Q96RI1 whole entry, looked up, the tested form may be a part): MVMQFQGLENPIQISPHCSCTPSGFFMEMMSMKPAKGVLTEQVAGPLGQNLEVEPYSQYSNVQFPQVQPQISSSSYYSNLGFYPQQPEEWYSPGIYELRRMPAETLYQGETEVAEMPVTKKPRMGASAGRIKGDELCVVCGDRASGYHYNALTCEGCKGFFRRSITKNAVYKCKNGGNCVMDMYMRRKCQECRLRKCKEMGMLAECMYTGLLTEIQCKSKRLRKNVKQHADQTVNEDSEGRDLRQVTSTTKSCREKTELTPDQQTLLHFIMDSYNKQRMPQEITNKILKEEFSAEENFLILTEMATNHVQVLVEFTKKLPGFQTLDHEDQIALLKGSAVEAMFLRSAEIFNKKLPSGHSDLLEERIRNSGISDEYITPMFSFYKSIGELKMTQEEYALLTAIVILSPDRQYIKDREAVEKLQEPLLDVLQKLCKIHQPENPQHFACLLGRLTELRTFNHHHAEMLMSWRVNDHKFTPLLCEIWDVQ
Chain of Estrogen-related receptor gamma (Homo sapiens) (P62508 whole entry, looked up, the tested form may be a part): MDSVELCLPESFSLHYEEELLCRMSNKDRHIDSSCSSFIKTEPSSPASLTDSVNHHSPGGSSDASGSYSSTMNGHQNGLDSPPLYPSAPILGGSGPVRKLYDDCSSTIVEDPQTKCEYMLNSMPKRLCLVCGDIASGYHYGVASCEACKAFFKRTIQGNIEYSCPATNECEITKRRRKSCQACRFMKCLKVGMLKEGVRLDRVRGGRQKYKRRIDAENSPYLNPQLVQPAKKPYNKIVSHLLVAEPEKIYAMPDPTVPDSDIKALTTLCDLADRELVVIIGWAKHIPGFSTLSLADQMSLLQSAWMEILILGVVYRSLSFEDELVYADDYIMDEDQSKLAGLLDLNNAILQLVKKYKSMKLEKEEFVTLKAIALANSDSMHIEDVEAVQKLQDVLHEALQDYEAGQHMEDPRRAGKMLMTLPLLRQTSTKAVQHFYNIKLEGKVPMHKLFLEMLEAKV
Chain of X-box-binding protein 1 (Homo sapiens) (P17861 whole entry, looked up): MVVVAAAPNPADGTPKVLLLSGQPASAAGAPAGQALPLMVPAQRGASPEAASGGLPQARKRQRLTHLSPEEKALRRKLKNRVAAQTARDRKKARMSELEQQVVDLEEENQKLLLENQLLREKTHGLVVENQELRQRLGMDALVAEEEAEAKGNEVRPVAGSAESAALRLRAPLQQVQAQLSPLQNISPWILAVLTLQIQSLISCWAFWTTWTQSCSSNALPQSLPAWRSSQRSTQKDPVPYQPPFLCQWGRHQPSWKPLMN
Chain of Steroid hormone receptor ERR1 (Homo sapiens) (P11474 whole entry, looked up, the tested form may be a part): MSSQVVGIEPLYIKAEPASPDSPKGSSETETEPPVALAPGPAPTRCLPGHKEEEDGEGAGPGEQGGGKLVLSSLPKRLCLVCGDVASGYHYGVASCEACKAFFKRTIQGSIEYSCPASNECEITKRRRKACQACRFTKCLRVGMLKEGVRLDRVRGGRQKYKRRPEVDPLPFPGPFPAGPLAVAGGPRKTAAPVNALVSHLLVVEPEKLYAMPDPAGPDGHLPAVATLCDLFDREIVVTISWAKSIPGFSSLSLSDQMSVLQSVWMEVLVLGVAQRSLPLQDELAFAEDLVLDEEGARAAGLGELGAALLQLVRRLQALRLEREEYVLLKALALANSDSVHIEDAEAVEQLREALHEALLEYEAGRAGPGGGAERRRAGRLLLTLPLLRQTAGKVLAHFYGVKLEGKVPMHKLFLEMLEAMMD
Chain of Estrogen receptor (Homo sapiens) (P03372 whole entry, looked up, the tested form may be a part): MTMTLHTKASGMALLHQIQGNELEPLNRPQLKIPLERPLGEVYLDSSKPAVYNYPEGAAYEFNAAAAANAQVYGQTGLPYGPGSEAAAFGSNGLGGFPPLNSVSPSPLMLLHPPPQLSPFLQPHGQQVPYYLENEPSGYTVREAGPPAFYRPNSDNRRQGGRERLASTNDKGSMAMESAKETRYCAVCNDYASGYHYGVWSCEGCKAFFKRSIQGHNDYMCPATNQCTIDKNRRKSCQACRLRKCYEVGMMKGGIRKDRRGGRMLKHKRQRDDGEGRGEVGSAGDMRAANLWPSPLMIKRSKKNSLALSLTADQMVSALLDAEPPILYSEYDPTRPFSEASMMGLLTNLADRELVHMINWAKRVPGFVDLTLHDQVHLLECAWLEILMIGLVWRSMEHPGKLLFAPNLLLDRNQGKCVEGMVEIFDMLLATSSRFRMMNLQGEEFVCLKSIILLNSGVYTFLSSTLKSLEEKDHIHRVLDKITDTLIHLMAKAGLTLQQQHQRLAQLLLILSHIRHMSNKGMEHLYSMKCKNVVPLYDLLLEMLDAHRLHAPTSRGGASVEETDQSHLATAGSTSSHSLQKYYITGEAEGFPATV
Chain of Glucocorticoid receptor (Homo sapiens) (P04150 whole entry, looked up, the tested form may be a part): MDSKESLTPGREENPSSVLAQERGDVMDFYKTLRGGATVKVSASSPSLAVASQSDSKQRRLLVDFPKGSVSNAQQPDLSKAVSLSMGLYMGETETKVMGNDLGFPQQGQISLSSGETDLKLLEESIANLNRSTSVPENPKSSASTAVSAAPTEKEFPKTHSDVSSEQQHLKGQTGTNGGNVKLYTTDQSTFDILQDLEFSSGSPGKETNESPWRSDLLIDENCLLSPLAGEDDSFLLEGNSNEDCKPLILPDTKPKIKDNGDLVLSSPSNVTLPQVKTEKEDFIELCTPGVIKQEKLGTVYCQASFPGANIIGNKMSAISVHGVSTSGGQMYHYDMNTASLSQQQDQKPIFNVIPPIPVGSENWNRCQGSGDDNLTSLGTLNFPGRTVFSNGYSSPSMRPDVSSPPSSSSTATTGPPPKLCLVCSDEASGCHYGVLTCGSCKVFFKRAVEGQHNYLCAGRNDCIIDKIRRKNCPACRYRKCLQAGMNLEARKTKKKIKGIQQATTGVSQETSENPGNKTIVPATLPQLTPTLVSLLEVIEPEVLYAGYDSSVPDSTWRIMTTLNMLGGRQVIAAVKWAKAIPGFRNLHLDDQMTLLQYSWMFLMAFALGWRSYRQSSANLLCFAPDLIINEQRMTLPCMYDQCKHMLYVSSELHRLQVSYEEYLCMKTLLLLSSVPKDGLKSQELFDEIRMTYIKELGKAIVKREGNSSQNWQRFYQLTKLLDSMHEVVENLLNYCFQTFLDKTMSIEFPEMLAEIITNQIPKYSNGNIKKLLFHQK

Consider `c1ccc(Nc2ccccc2)cc1`, for which the AC50 in assay [1] is 100 µM (active). The call in assay [1], in assay [2], in [3] and in [4] was inactive.
Consider `COCCO`, for which the molecule was classed as inactive in [5], in assay [1], in [3], in assay [6] and in assay [7].
For the molecule `CCN(Cc1c(F)cccc1Cl)c1c([N+](=O)[O-])cc(C(F)(F)F)cc1[N+](=O)[O-]`, the result in [5], in assay [2], in assay [3], in [6], in assay [7] and in [4] was inactive. For the same molecule, the results for the AC50 in assay [1] and in assay [8] were 1.87 µM (active) and 3.08 µM (active), respectively.
Turning to `CCCCOC(=O)[C@@H](C)Oc1ccc(Oc2ccc(C(F)(F)F)cn2)cc1`, the molecule was called inactive in assay [5], in assay [1], in assay [8], in [3], in assay [6] and in assay [9]. Moreover, the outcome in assay [10] was inactive.
For `C#CCOC(=O)[C@@H](C)Oc1ccc(Oc2ncc(Cl)cc2F)cc1`, the result in assay [5], in assay [1], in [8], in assay [2], in [3] and in [9] was inactive.
Regarding `CCSC(=O)N(CC(C)C)CC(C)C`, the outcome in assay [5], in [1], in assay [8], in [3], in assay [4] and in assay [9] was inactive.
Take `CCOC(=O)COc1cc(-n2ncc(C(F)(F)F)c(C)c2=O)c(F)cc1Cl`: the molecule was called inactive in assay [5], in assay [1], in assay [8], in assay [3] and in assay [6].
`CN(C)C(=O)Nc1ccc(Cl)c(Cl)c1`: the result in assay [5], in assay [8], in [2], in assay [3], in assay [6] and in [4] was inactive. Further, the outcome in assay [9] was inactive.
Consider `CSC(=O)c1cccc2nnsc12`, for which the molecule was called inactive in [5], in [1], in assay [3], in assay [6], in assay [7] and in assay [9].
`CC(C)(c1ccc(O)cc1)c1ccc(O)cc1`: the outcome in [2], in [3], in [6], in assay [7] and in assay [4] was inactive.
With `COC(=O)c1ccccc1C(=O)O`, the result in [1], in [3] and in assay [6] was inactive.
Consider `O=C(c1ccc(O)cc1O)c1ccc(O)cc1O`, for which the outcome in assay [1], in assay [3], in assay [6], in [9] and in [10] was inactive. Besides, the AC50 in assay [8] was 827 nM (active) [middle of 4 runs].
For `CCCCC(CC)COC(=O)c1ccccc1C(=O)O` (configuration not stated), the molecule was called inactive in assay [1], in [3], in assay [6], in [7] and in assay [9].
Regarding `CCCOC(=O)c1ccc(C(=O)OCCC)nc1`, the call in assay [1], in assay [8], in [3], in assay [9] and in [10] was inactive.
For `c1ccc2[nH]c(-c3cscn3)nc2c1`, the molecule was called inactive in assay [1], in assay [8], in [3], in assay [6], in assay [7] and in assay [9].
As for `COC(=O)c1ccccc1S(=O)(=O)NC(=O)Nc1nc(OC(F)F)cc(OC(F)F)n1`, the outcome in assay [1], in [8], in assay [3], in [6] and in [9] was inactive.
With `O=C(O)c1ccccc1`, the molecule was called inactive in [1], in [8], in assay [3] and in assay [6].
As to `CCCCCCC(C)OC(=O)COc1nc(F)c(Cl)c(N)c1Cl` (configuration not stated), the molecule was called inactive in assay [1], in [2] and in assay [3].
As for `CCCCOC(=O)C(C)Oc1ccc(Oc2ccc(C(F)(F)F)cn2)cc1` (configuration not stated), the call in assay [1], in assay [8], in assay [3] and in assay [6] was inactive.
Consider `CCCCOCCOCCOCc1cc2c(cc1CCC)OCO2`, for which the molecule was classed as inactive in [3] and in assay [10].
Turning to `N[C@@H](Cc1cc(I)c(Oc2ccc(O)c(I)c2)c(I)c1)C(=O)O`, the outcome in assay [1], in [3], in [6], in assay [7] and in [9] was inactive.
With `CC(C)(C)[C@@H](O)[C@@H](Cc1ccc(Cl)cc1)n1cncn1`, the AC50 in assay [1] is 14 µM (active). Besides, the outcome in assay [3] was inactive.
On to `N#CSCSc1nc2ccccc2s1`, for which the outcome in [1], in [8], in [3] and in assay [9] was inactive. Also, the AC50 in [3] is 14.3 µM (active).
In the case of `O=C(O)C1(C(=O)Nc2ccc(Cl)cc2Cl)CC1`, the call in [1], in assay [8], in assay [3], in assay [6] and in [10] was inactive.
Take `C[C@]12C[C@H](O)[C@H]3[C@@H](CCC4=CC(=O)CC[C@@]43C)[C@@H]1CC[C@@H]2C(=O)CO`: the AC50 in assay [8] is 100 µM (active) and 49.6 µM (active); in assay [9] it was 129 nM (active) [middle of 4 runs]. In addition, the result in assay [8], in [3], in [6] and in [10] was inactive.
On to `O=C(Nc1ccc([N+](=O)[O-])cc1Cl)c1cc(Cl)ccc1O`, for which the AC50 in assay [3] was 0.493 µM (active). Further, the molecule was classed as inactive in [6].
On to `CCCOC(=O)NCCCN(C)C`, for which the molecule was classed as inactive in assay [1], in [3] and in assay [6].
For `COC(=O)c1cccc(C)c1S(=O)(=O)NC(=O)Nc1nc(OCC(F)(F)F)nc(N(C)C)n1`, the molecule was called inactive in assay [1], in [8], in [2], in [3], in [6] and in [4]. Further, the result in assay [9] was inactive.
As for `CC(=O)[C@H]1CC[C@H]2[C@@H]3CCC4=CC(=O)CC[C@]4(C)[C@H]3CC[C@]12C`, the AC50 in [1] is 26.5 µM (active) [middle of 4 runs]; in assay [7], 158 µM (active). Further, the outcome in assay [2], in assay [3], in assay [6] and in assay [7] was inactive.
Consider `CCOC(=O)C(C)Oc1ccc(Oc2nc3ccc(Cl)cc3o2)cc1` (configuration not stated), for which the outcome in assay [1], in assay [3], in assay [6], in assay [4] and in assay [9] was inactive.
With `CCOC(=O)C(C)Oc1ccc(Oc2cnc3cc(Cl)ccc3n2)cc1` (configuration not stated), the molecule was classed as inactive in [1], in [3], in assay [6] and in assay [9].
As for `COC(=O)CSc1cc(N=c2sc(=O)n3n2CCCC3)c(F)cc1Cl`, the result in assay [1], in assay [3], in assay [9] and in [10] was inactive.
